This is an account of results in PubChem BioAssay.

The test system of experiment [1] is Aerobactin synthetase IucA (Klebsiella pneumoniae). Kind of experiment: inhibition of K. pneumoniae IucA enzyme – biochemical, Tocris library, absorbance (AID 1345561).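 Further: 100% = enzyme without compound and 0% = no enzyme.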 Particulars: purified IucA enzyme assay, absorbance (OD) read-out; stronger effect = lower value;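 tested at 8 µM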.
The nature of experiment [2]: viability loss in pontine glioma line – cell-based, SU-DIPG-XVII, MIPE5.0, CellTiter-Glo, qHTS, dose response (AID 1347060; cut-off not given, nearly all actives have AC50 up to about 26 µM;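 on AC50: cells exposed to compound for 48 hours before viability readout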). Particulars: CellTiter-Glo ATP luminescence.
The nature of experiment [3]: viability loss in pontine glioma line – cell-based, SU-DIPG-XIII, MIPE4.0, CellTiter-Glo, qHTS, dose response (AID 1347061; cut-off not given, nearly all actives have AC50 up to about 37 µM;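 further: cells exposed to compound for 48 hours before readout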). Particulars: CellTiter-Glo ATP luminescence. In general terms: ATP-based viability assays read luminescence as a measure of living cells.
The nature of experiment [4]: viability loss in pontine glioma line – cell-based, SU-DIPG-IV, MIPE4.0, CellTiter-Glo, qHTS, dose response (AID 1347063; cut-off not given, nearly all actives have AC50 up to about 30 µM;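 further: compound exposure lasted 48 hours before the viability readout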). Particulars: CellTiter-Glo ATP luminescence.
Experiment [5] in a line: growth inhibition of DIPG cells – cell-based, MIPE4.0 library, CellTiter-Glo luminescence, qHTS (AID 1347066; cut-off not given, nearly all actives have AC50 up to about 30 µM;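 further: cells exposed to compound for 48 hours before readout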). To be noted: SU-DIPG-VI viability, CellTiter-Glo ATP luminescence.
Experiment [6] is described as follows: JHH-DIPG-1 glioma cell viability, MIPE5.0 library, CellTiter-Glo luminescence, qHTS (AID 1347067; cut-off not given, nearly all actives have AC50 up to about 26 µM;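 further: cells exposed to compound for 48 hours before readout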). Particulars: JHH-DIPG-1 glioma viability, CellTiter-Glo ATP luminescence.
Experiment [7] in a line: growth inhibition of DIPG cells – cell-based, MIPE5.0 library, qHTS (AID 1347068; cut-off not given, nearly all actives have IC50 up to about 30 µM;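 on IC50: cells exposed to compound for 48 hours before viability readout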). To be noted: SU-DIPG-XXV viability.
A short description of experiment [8]: viability loss in pontine glioma line – cell-based, JHH-DIPG-1, MIPE4.0, CellTiter-Glo, qHTS, dose response (AID 1347062; cut-off not given, nearly all actives have AC50 up to about 27 µM;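 on AC50: cells exposed to compound for two days before readout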). Particulars: JHH-DIPG-1 viability, CellTiter-Glo ATP luminescence.
Experiment [9] can be described thus: signal quenchers or enhancers, Cy5 substrate/SSB – biochemical, NIH Clinical Collection, E. coli SSB, artefact control for HCV NS3 helicase inhibitor project (AID 743268). Particulars: Cy5-oligo bound E. coli SSB, fluorescence interference.
The subject of experiment [10] is Hepatitis C virus NS3 helicase. The experiment in a line: blockers of NS3h binding to DNA – biochemical, fluorescence polarization, NIH Clinical Collection, primary screen (AID 743270). To be noted: NS3 helicase binding to Cy5-dT15 DNA, stronger effect = higher value, concentration not given here. In general terms: Polarisation of emitted light reports the rotation of a fluorescent probe.

In experiment [11] the target is Single-stranded DNA-binding protein (Escherichia coli (strain K12)) (UniProt P0AGE0). The experiment in a line: SSB-ssDNA binding inhibitors – biochemical, fluorescence polarization, NIH Clinical Collection, counter-screen for HCV NS3 helicase inhibitor project (AID 743271; in the data active means inhibition above about 28%). Particulars: E. coli SSB-DNA binding, stronger effect = higher value, concentration not given here.
Experiment [12] is described as follows: compounds distorting NS3 helicase fluorescence signal – biochemical, NIH Clinical Collection, artefact control for HCV NS3 helicase inhibitor project (AID 743272).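 Further: HCV NS3 helicase with a Cy5 labelled single stranded DNA probe.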 Particulars: fluorescence interference counterscreen, HCV NS3 helicase assay; stronger effect = lower value. For orientation: A counterscreen serves to expose hits that act by an unwanted route or on another target.

Experiment [13] is described as follows: growth inhibition, single agent or in combination, cell-based, chromothripsis tumors, cisplatin or BGB combos (AID 1671449; in the data active means inhibition above about 80%;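 further: cells exposed for 96 hours; 0% = vehicle DMSO and 100% = killing by high DMSO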). Particulars: LFS_MB_P medulloblastoma cells.
Experiment [14] is described as follows: growth inhibition, single agent and combos, cell-based, chromothripsis tumors, cisplatin or BGB combos (AID 1671450; in the data active means inhibition above about 80%;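 further: cells exposed to compound for four days; 0% = vehicle DMSO and 100% = cell killing by high DMSO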). Particulars: HDN33 neuroblastoma cells, stronger effect = higher value.
A short description of experiment [15]: growth inhibition, single agents and combos, ICB984, cell-based, cisplatin or BGB combos, synergistic combos for chromothripsis tumors (AID 1671451).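 Further: cells exposed for 96 hours before readout; 0% = vehicle DMSO and 100% = killing by high DMSO.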 To be noted: ICB984 medulloblastoma cells, drug combinations, stronger effect = higher value.
The nature of experiment [16]: growth inhibition, single agents and combos, HTB85, cell-based, BGB or cisplatin IC20 combos, synergistic combos for chromothripsis tumors (AID 1671453; in the data active means inhibition above about 80%;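 further: cells exposed for 96 hours before readout; 0% = vehicle DMSO and 100% = high DMSO killing control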). To be noted: HTB85 osteosarcoma cells, drug combinations, stronger effect = higher value.
Another experiment relates to F380Y/beta1. The experiment in a line: BK channel mutant inhibitors and activators – cell-based, U2OS BacMam, thallium flux, beta subunits, selectivity assay, profiling panel (AID 1259406;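 active means thallium flux through the channel raised or lowered by more than 3 SD from vehicle-only wells, actives on both sides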;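 further: initial slope of Thallos dye fluorescence rise after thallium is added; log ratio against the mean of 0.3% DMSO vehicle wells on the same plate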). Particulars: U2OS BacMam BK variants, at 30 µM.
The test system of another experiment is F380Y/beta4. The description is as above. Particulars: U2OS BacMam BK variants, at 30 µM.
Another experiment relates to R275C/beta4. The experiment is described as above. Particulars: U2OS BacMam BK variants, at 30 µM.
The test system of experiment [17] is Neuropilin-2 / VEGF-C interaction (human). The experiment in a line: small molecules blocking Neuropilin-2/VEGF-C interaction – biochemical, microplate binding format, z-score (AID 743281). Particulars: microplate NRP2/VEGF-C binding assay; stronger effect = lower value.

Records with an inconclusive call do not appear. Calls of active or inactive are those of the source. Unless noted, how the calls were made is not given here.

As for `O=C(O)c1nn(Cc2ccc(Cl)cc2Cl)c2ccccc12`, the remaining activity – broadly, the signal under treatment as a percentage of the control signal – in [1] was 90.4% (inactive). Moreover, the compound was classed as inactive in [2], in experiment [3], in experiment [4], in experiment [5], in experiment [6] and in experiment [7].

For `CN(C)[C@@H]1C(=O)C(C(N)=O)=C(O)[C@@]2(O)C(=O)C3=C(O)c4c(O)cccc4[C@@](C)(O)[C@H]3C[C@@H]12`, the call in experiment [2], in experiment [3], in experiment [8], in experiment [4], in [5] and in experiment [6] was inactive. The compound was called inactive in experiment [7].

For the compound `O=C(CCCN1CCC2(CC1)C(=O)NCN2c1ccccc1)c1ccc(F)cc1`, the remaining activity in experiment [1] was 101% (inactive).

For `O=C(O)CCCc1ccc(N(CCCl)CCCl)cc1`, the fluorescence ratio in experiment [9] was 1.06 (inactive); in [12], 1.01 (inactive). Further, the inhibition (in general, the drop in the measured response relative to a control, in per cent) in experiment [10] was -5% (inactive); in experiment [11], -4.29% (inactive); in experiment [13] (at 0.5 µM, stronger effect = higher value), -42.9% (inactive); in experiment [13] (measured here: combination with BGB IC20, at 0.005 µM) it was -28.5%; in experiment [13] (measured here: combination with BGB IC40, at 0.005 µM) it was -27.3%; in experiment [13] (measured here: combination with BGB IC40, at 0.05 µM), -24.4%. Moreover, the inhibition was -49.6% in experiment [13] (measured here: combination with cisplatin, at 0.5 µM, stronger effect = higher value); -22.6% in [13] (measured here: combination with cisplatin, at 5 µM, stronger effect = higher value); -4.28% in experiment [14] (BGB combo, at 5 µM); -4.71% (inactive) in experiment [14] (at 0.5 µM); -10.3% in experiment [14] (cisplatin combo, at 5 µM); -8.37% in experiment [14] (measured here: with BGB IC20 combination, at 0.5 µM). Further, the inhibition in [14] (measured here: with cisplatin IC20 combination, at 0.5 µM) is 15.9%; in [14] (single agent, at 5 µM) it was -10.9%; in experiment [15] (BGB IC20 combo, at 0.005 µM), -3.85%; in experiment [15] (BGB IC40 combo, at 0.005 µM) it was -23.1%; in [15] (BGB IC40 combo, at 0.05 µM) it was -2.9%; in [15] (at 0.5 µM), -29% (inactive). Moreover, the inhibition in experiment [15] (cisplatin combo, at 0.05 µM) was -2.9%; in [15] (cisplatin combo, at 0.5 µM), -34.6%; in experiment [15] (cisplatin combo, at 5 µM) it was -18.5%; in experiment [15] (measured here: 5 uM single agent, at 5 µM) it was -8.66%; in experiment [16] (at 0.5 µM), -18.7% (inactive); in experiment [16] (measured here: with BGB IC20, at 0.5 µM), -46.7%. For the same compound, the inhibition is -21.9% in experiment [16] (measured here: with BGB IC20, at 5 µM); -11% in experiment [16] (measured here: with cisplatin IC20, at 0.5 µM); -8.05% in experiment [16] (measured here: with cisplatin IC20, at 5 µM); -6.46% in [16] (single agent, at 5 µM). Also, the half-maximal activity concentration (AC50) (usually the concentration giving half of the maximal activity seen) in [2] is 934 nM (active); in experiment [6], 16600 nM (active). Moreover, the call in experiment [3], in [4], in [5] and in experiment [7] was inactive. Also, the log fold change Tl+ flux with F380Y/beta1 was 0.0024 (inactive); with F380Y/beta4, -0.0475 (inactive); in the experiment on R275C/beta4, -0.00696 (inactive).

Turning to `CCCC(C)(COC(N)=O)COC(=O)NC(C)C` (configuration not stated), the fluorescence ratio in [9] is 1.01 (inactive); in [12], 0.93 (inactive). For the same compound, the figures for the inhibition in [10] and in experiment [11] were -6.82% (inactive) and -2% (inactive), respectively. The compound was classed as inactive in experiment [3] and in [5]. Besides, the values for the log fold change Tl+ flux in the experiment on F380Y/beta1, in the experiment on F380Y/beta4 and with R275C/beta4 were 0.0587 (inactive), 0.0106 (inactive) and 0.0318 (inactive), respectively.

As for `CCC1(C2=NCCN2)Cc2ccccc2O1` (configuration not stated), the remaining activity in [1] was 98.6% (inactive).

Take `c1ccc2nc(N3CCNCC3)ccc2c1`: in [1], the remaining activity was 102% (inactive).

Consider `CC(C)N(CCC(C(N)=O)(c1ccccc1)c1ccccn1)C(C)C` (configuration not stated), for which the fluorescence ratio is 0.1 (active) in experiment [9] and 1.04 (inactive) in [12]. Moreover, the inhibition in [10] is -3.18% (inactive); in experiment [11], -3.53% (inactive). Besides, the log fold change Tl+ flux with F380Y/beta1 was 0.0372 (inactive); in the experiment with F380Y/beta4, 0.017 (inactive); in the experiment with R275C/beta4, -0.0304 (inactive).

As for `CCC1(c2ccc(N)cc2)CCC(=O)NC1=O` (configuration not stated), the fluorescence ratio in experiment [9] is 1.03 (inactive); in [12] it was 1.04 (inactive). Moreover, the inhibition is -2.27% (inactive) in experiment [10] and -2% (inactive) in experiment [11]. Also, the compound was classed as inactive in [2], in experiment [3], in experiment [4], in [5], in experiment [6] and in experiment [7]. For the same compound, the log fold change Tl+ flux is -0.0309 (inactive) in the experiment with F380Y/beta1, -0.00944 (inactive) in the experiment on F380Y/beta4 and 0.0132 (inactive) in the experiment with R275C/beta4.

On to `Clc1ccc(CO/N=C(\Cn2ccnc2)c2ccc(Cl)cc2Cl)c(Cl)c1`, for which the call in [17] was inactive.

For the compound `N[C@@H](Cc1ccc(N(CCCl)CCCl)cc1)C(=O)O`, the AC50 in [2] is 4170 nM (active); in experiment [8], 23500 nM (active); in experiment [4], 13200 nM (active). Besides, the IC50 (as a rule, the concentration needed to halve the response being measured) in experiment [7] was 29500 nM (active).

Consider `N[C@@H]1C[C@H]1c1ccccc1`, for which the remaining activity in [1] was 124% (inactive). In addition, the compound was called inactive in experiment [2], in experiment [3], in experiment [8], in experiment [4], in experiment [5] and in experiment [6]. The result in [7] was inactive.

For `C[C@@H]1O[C@@H](O[C@H]2C[C@@H](O)[C@]3(CO)[C@H]4[C@H](O)C[C@]5(C)[C@@H](C6=CC(=O)OC6)CC[C@]5(O)[C@@H]4CC[C@]3(O)C2)[C@H](O)[C@H](O)[C@H]1O`, the half-maximal activity concentration (AC50) in experiment [2] was 52.5 nM (active); in experiment [3], 13.2 nM (active); in experiment [8] it was 6.62 nM (active); in experiment [4] it was 14.8 nM (active); in [5], 29.6 nM (active); in experiment [6], 18.6 nM (active).

Consider `C[C@@H]1CC[C@H]2[C@@H](C)C(=O)O[C@@H]3O[C@@]4(C)CC[C@@H]1[C@]32OO4`, for which the remaining activity in [1] was 94.3% (inactive). Further, the call in experiment [2], in experiment [3], in [8], in [5], in [6] and in experiment [7] was inactive.

As to `C=C(C)[C@H]1CN[C@H](C(=O)O)[C@H]1CC(=O)O`, the remaining activity in [1] was 116% (inactive).
